Shown is part of a subset that was picked to be rich in hits.
TbREL1 primary: TbREL1 RNA ligase inhibitors, primary screen, biochemical, FRET fluorescence. RNA-editing ligase 1, mitochondrial (Trypanosoma brucei brucei), P86926. 89,000 tested, 0.49% active. inhibition, % at 9.66 µM. TbREL1 RNA ligation;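 active = inhibition above the mean inhibition across all screened compounds plus 3 SD, cut at about 11% in these data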;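 also: 0% = plate median of test wells and 100% = NSC42067 control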
TbREL1 confirm: TbREL1 RNA ligase inhibitors, confirmation, biochemical, FRET fluorescence, triplicate; shares compounds with TbREL1 primary; TbREL1 RNA ligation; inhibition, % at 9.66 µM; 390 tested, 37% active;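 active = mean inhibition across replicates above a set limit taken from the earlier primary screen, cut at about 11% in these data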;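 also: 0% = REL1 with substrate and DMSO and 100% = REL1 plus control inhibitor NSC42067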
Starred values were filed as active, the others as inactive.

SMILES	TbREL1 primary	others
COc1ccc(C[C@H]2CN3C(=NC[C@@H]3C(C)C)N2C[C@H](C)NC(=O)c2ccc(C)c(Br)c2)cc1	13*	TbREL1 confirm=20*
Cc1ccc(SCCC(=O)Nc2c(C)n(C)n(-c3ccccc3)c2=O)cc1	-1
O=C(Nc1ccccc1)N1CCN(c2ccc(F)cc2)CC1	2
COC(=O)C1=C(C)N(Cc2ccccc2)C(=NCc2ccccc2)N[C@H]1c1cccc(F)c1	14*	TbREL1 confirm=15*
COC(=O)c1ccc(N2C(=O)CC(Sc3n[nH]c(C)n3)C2=O)cc1 (stereo unspecified)	3
COC(=O)C1=C(C)N(Cc2ccccc2)C(=O)N[C@H]1c1cccs1	-1
O=Cc1ccc(-c2ccc(C(=O)O)cc2)o1	8
CC(C)Cc1ccc(C(C)C(N)=NCCc2ccccc2)cc1 (stereo unspecified)	12*	TbREL1 confirm=12*
CCOC(=O)N[C@H](C(=O)N1CCC[C@H]1C(=O)NCc1ccccc1)C(C)C	-1
CCCC/C=C1/[C@@H](C(C)C)N(Cc2ccc3c(c2)OCO3)C2=N[C@H](c3ccccc3)CC(=O)N21	-4
CCC(C)N(C(=O)CSc1nnc(-c2cc(OC)c(OC)c(OC)c2)o1)C(C)CC (stereo unspecified)	-4
COC(=O)C1=C(C)N(Cc2ccccc2C(F)(F)F)C(=NCc2ccc(OC)cc2)NC1c1ccccc1 (stereo unspecified)	13*	TbREL1 confirm=16*
CCC1CCCCN1C(=O)n1ncc(C(O)(c2ccccc2)c2ccccc2)n1 (stereo unspecified)	-3
O=C(C[n+]1cc(-c2ccc(F)cc2)n2c1CCC2)Nc1nc(-c2ccc(F)cc2)cs1	2
CCOc1ccc(-n2c(COc3ccc(C)cc3)nnc2SCC(=O)c2ccc3ccccc3c2)cc1	2
Cc1cc(NS(=O)(=O)c2ccc(NC(=O)CSc3nnc(-c4ccccn4)n3-c3ccccc3)cc2)nc(C)n1	-1
CCN(CC)C(=O)CSc1nnc(-c2ccc(C(C)(C)C)cc2)n1-c1ccc(Cl)cc1	5
C#CCOCCOCCOCCNc1nc(N2CCN(C(=O)[C@H]([C@@H](C)CC)n3cc(CCCCN)nn3)CC2)nc(N2CCN(C(=O)[C@H](C)n3cc(CCC(=O)O)nn3)CC2)n1	7
CC(C)CCNC(=O)[C@H]1COC(O)([C@H](Cc2ccccc2)NC(=O)[C@@H](NC(=O)OCc2ccccc2)C(C)C)CN1C (stereo partly specified)	5
COC(=O)C1=C(C)N(Cc2ccc(C(F)(F)F)cc2)C(=NCC2CC2)NC1c1ccccc1C(F)(F)F (stereo unspecified)	14*	TbREL1 confirm=16*
COc1ccc(C(=O)N2CCn3c2nc2ccccc23)cc1	0
c1nc2nc3c(c(N4CCCC4)n2n1)CCCC3	1
